Shown are actives, neighbours in structure and some others; about 6% of the full set was active somewhere.
D1 antagonist: human D1 dopamine receptor antagonism. P21728. HEK293 TREx D1 cells, calcium flux, dopamine EC80; active compounds read low. activity change, negative = inhibition, % at 10 µM. 360,000 compounds, 3.2% hits; in the data active means activity change below about -30%
Target sequence (P21728 whole entry, looked up): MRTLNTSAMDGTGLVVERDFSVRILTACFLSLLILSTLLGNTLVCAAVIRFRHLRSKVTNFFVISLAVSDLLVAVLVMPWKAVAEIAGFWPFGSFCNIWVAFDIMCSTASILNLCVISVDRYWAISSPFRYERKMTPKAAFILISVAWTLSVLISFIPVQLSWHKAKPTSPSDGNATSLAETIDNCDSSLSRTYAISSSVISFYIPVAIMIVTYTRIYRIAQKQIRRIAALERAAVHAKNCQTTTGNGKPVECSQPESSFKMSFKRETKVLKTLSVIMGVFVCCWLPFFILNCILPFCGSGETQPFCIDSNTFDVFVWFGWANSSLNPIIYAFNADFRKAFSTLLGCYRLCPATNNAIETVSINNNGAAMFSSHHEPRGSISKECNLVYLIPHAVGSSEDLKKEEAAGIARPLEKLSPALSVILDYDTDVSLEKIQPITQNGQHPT
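Inducible Hek293 Trex D1 cells (tetracycline, overnight, 30 C). Calcium dye 30–90 min RT. Antagonist mode: EC80 dopamine added after 180 s compound read.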
D1 agonist: human D1 receptor agonism. activation, % at 2 µM. P21728. HEK293 T-REx D1 cells, calcium flux, agonist mode. 360,000 compounds, 1% hits; in the data active means activation above about 30%
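Tetracycline-induced HEK293 TREx D1 cells, force-coupled to calcium signalling, were dye-loaded with a no-wash calcium kit. Compound was pin-added after a 10 s baseline. Fluorescence was read kinetically at 1 cycle/s for 180 s, with calcium rises flagged as agonism.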
D3 antag: antagonists of human D3 dopamine receptor | P35462 | D3R cells, DiscoveRx beta-arrestin luminescence, antagonist mode; active compounds read low | max response, negative = inhibition, % | 360,000 compounds, 2.5% hits | AID 652054; in the data active means max response below about -50%; inconclusive means no clear call, values can overlap the other calls
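Cells expressing the human receptor were seeded at 1500 cells/well, incubated overnight at 37 degrees C in 5% CO2, then exposed to library compounds with dopamine controls for 90 minutes at 37 degrees C before luminescent detection.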
DRD3 agonist: D3 dopamine receptor (human) agonism; D3R DiscoveRx beta-arrestin cells, luminescence, 90 min; max activation, %; 410,000 compounds, 0.58% hits; in the data active means max activation above about 30%
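Agonist-mode cell screen: cells plated at 1500/well and incubated overnight at 37 °C, then exposed to library compounds for 90 min at 37 °C. Detection reagent was added for 30–60 min at room temperature, and luminescence was read.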
D1 PAM: enhances dopamine response at the human D1 receptor; P21728; HEK293 TREx D1 cells, calcium flux, dopamine EC20 potentiation; potentiation, % at 10 µM; 360,000 compounds, 0.036% hits; in the data active means potentiation above about 30%
Numbers stand for hits; . = inactive; ? = inconclusive; / = no result given; ! = repeats disagree.

SMILES | D1 antagonist | D1 agonist | D3 antag | DRD3 agonist | D1 PAM
Cc1ccc(C)c(NC(=S)N2CCCC2)c1 | -65.4 | . | . | . | .
CCCCN(CC)CCNC(=O)C1CCCN(c2ncnc3onc(C)c23)C1 (configuration not stated) | -30 | . | / | . | .
Cc1ccc2nc(-c3cccc(SC4CCCCC4)c3)c(NC3CCCCC3)n2c1 | / | / | . | . | /
Fc1ccc(N2CCN(c3ncnc4nc[nH]c34)CC2)cc1 | -54.2 | . | . | . | .
CCOC(=O)CSc1nc(-c2ccccc2)nc2ccc(C)cc12 | -35 | . | . | . | .
COc1ccc(N2CCN(c3ncnc4scc(-c5ccccc5)c34)CC2)cc1 | . | . | . | 31 | .
Cc1cc(-n2cccn2)ccc1CN1CCN(C2CCCC2)C(CCO)C1 (configuration not stated) | . | . | -70 | . | .
CCOCCCNC(=O)C1CCCN(c2ncnc3onc(C)c23)C1 (configuration not stated) | . | . | / | . | .
COc1cccc(NC(=O)c2csc3c2CCCCC3)c1 | . | . | / | 44 | .
CCOC(=O)/C=C(\C)Sc1cc(=O)oc2ccccc12 | . | . | . | . | .
CCN1C(=O)/C(=C/c2cnn(C)c2C)SC1=S | -32 | . | / | / | .
CC1(C)C(=O)N(OCc2ccccc2)C(C)(C)C(=O)N1OCc1ccccc1 | . | . | . | . | .
CN1CCN(/N=C/c2ccc(Br)cc2)CC1 | -33.3 | . | . | . | .
CCCc1ccc(OCC(O)CN2CCN(c3ccccc3)CC2)cc1 (configuration not stated) | . | . | ? | 68.0 | .
O=C(NCC1CCN(Cc2cccc(Cl)c2)CC1)Nc1cc(Cl)ccc1Cl | . | . | / | . | .
CCOC(=O)c1ccccc1NC(=O)c1sc2nc3n(c(=O)c2c1C)CCCC3 | . | . | / | . | .
COC(=O)[C@@]1(Cc2ccccc2)[C@@H]2C(=CC(=O)[C@H]2CC(=O)C(=O)N(C)C)CN1C(=O)c1ccccc1 | . | . | -51 | . | .
O=C(COC(=O)Cc1ccc(S(=O)(=O)N2CCOCC2)s1)NCCc1ccccc1 | . | . | . | . | .
CCOc1ccccc1CNc1ncnc2c1nc1n2CCCC1 | . | . | / | . | .
O=C(NNC(=S)Nc1ccccc1)Nc1ccccc1 | . | . | . | . | .
O=c1c2c(-c3ccccc3)csc2ncn1/N=C/c1ccc(O)c([N+](=O)[O-])c1 | . | . | . | . | .
Cc1cc(C)n(-c2nc(Nc3ccccc3)nc(-n3nc(C)cc3C)n2)n1 | . | . | . | . | .
Cc1c(C(=O)NCc2ccccc2Br)oc2c1-c1[nH]ncc1CC2 | . | . | / | . | .
CSc1ccc(C2C(C(=O)c3ccco3)=C(O)C(=O)N2c2nnc(SC)s2)cc1 (configuration not stated) | . | 31 | . | . | .
NS(=O)(=O)c1ccc(NC(=S)Nc2ccn(Cc3cccc4ccccc34)n2)cc1 | -53 | . | ? | . | .
SMILES | D1 antagonist | D1 agonist | D3 antag | DRD3 agonist | D1 PAM
Cc1ccsc1/C=N/n1c(-c2ccco2)n[nH]c1=S | . | . | -59 | . | .
Cn1c(=O)c2c(nc(NCc3ccccc3)n2Cc2ccccc2Cl)n(C)c1=O | -30 | . | / | . | .
Cc1cc(C)cc(N2CCCC2=O)c1 | . | . | . | . | .
COc1ccc(CNC(=S)N2CCN(Cc3ccccc3)CC2)cc1 | . | . | . | . | .
Cc1ccc(NC(=S)NNC(=S)Nc2ccc(C)cc2)cc1 | / | / | . | . | /
O=C1CC(c2nc(-c3cccc(Cl)c3)no2)CN1c1ccc2c(c1)OCCO2 (configuration not stated) | . | . | / | . | .
Cc1cccc(OCCSc2nnc(-c3cccs3)o2)c1 | . | 43.8 | / | . | .
COc1ccc(OCCCC(=O)N2CCCc3ccccc32)cc1 | -34 | . | . | . | .
Cc1cc(C)cc(OCc2cc(=O)n3c4c(sc3n2)CCCC4)c1 | . | . | / | . | .
CCC(c1nnnn1CCOC)N1CCN(Cc2ccccc2)CC1 (configuration not stated) | . | . | . | . | .
CCCCOC(=O)Nc1cc(Cl)ccc1C | . | . | . | . | .
COCC(C)n1c(C)cc(C(=O)COC(=O)c2n[nH]c3ccccc23)c1C (configuration not stated) | -48 | . | . | . | .
Cc1ccc(CN(Cc2ccccc2)C(=S)NCC(=O)NCc2cccnc2)o1 | -48 | . | . | . | .
N#Cc1c(C(F)(F)F)cc(-c2cccs2)nc1SCC(=O)Nc1ccccc1F | . | . | / | . | .
CCOc1ccccc1CNC(=O)c1cc(-c2ccc(OC)cc2)nc2ccc(C(C)C)cc12 | . | . | / | . | .
O=S(=O)(c1ccccc1Oc1ccc(Cl)cc1Cl)N1CCCCC1 | -47.1 | . | . | . | .
Clc1ccc2c(c1)C(N1CCNCC1)=Nc1ccccc1O2 | -71 | . | -117 | . | .
O=C(COC(=O)c1cccc2c1C(=O)c1ccccc1C2=O)NC1CCCCC1 | -78 | . | . | . | .
Cc1cc(NCc2ccccc2)nc2ccccc12 | -66.2 | 34.3 | -57.3 | . | .
O=C(NCCc1ccccc1)C(=O)NCC(c1cccnc1)N1CCN(c2ccccc2F)CC1 (configuration not stated) | . | . | / | . | .
CC(C)n1cc(CN2CCCC(C(=O)Nc3cccc(-c4cc5ccccc5[nH]4)c3)C2)cn1 (configuration not stated) | -31 | 30 | . | . | .
Cc1nn(Cc2ccc(C(=O)Nc3ccccc3C(F)(F)F)o2)c(C)c1Br | -65 | . | . | . | .
O=C(O)c1cc(O)ccc1N=Nc1ccccc1 | . | . | . | . | .
CCCCNC(=O)C1CCN(C(=O)N2CC(C)Oc3ccc(Cl)cc32)CC1 (configuration not stated) | . | . | / | . | .
CC1CCOC2(O1)C(=O)N(CN1CCN(c3cccc(Cl)c3)CC1)c1ccccc12 (configuration not stated) | . | . | -57 | . | .
Cc1ccc2c(c1)NC(c1cccs1)C1=C(CC(C)(C)CC1=O)N2 (configuration not stated) | . | . | . | . | .
COc1cc(-c2cc(OC)c3c(C)oc(C)c3c(=O)c2)ccc1OC(=O)c1ccccc1F | . | . | / | . | .
COCCN(C(=S)Nc1ccccc1C)C(C)c1ccco1 (configuration not stated) | -71 | . | . | . | .
Cc1ccccc1S(=O)(=O)N1C[C@H]2CON(C)[C@H]2C[C@H]1c1cccc(Oc2ccccc2)c1 | / | / | . | . | /
CC1CCc2c(nc3nc[nH]n3c2=O)C1 (configuration not stated) | . | . | -53.1 | . | .
